Common to all, as to format: functional
Test [1] concerns Plasmodium falciparum. The test can be described thus: GSK_TCMDC: Inhibition of Plasmodium falciparum 3D7 in whole red blood cells, using parasite LDH activity as an index of growth. Test compounds present at 2uM.
In test [2] the test system is Plasmodium falciparum. The test can be described thus: GSK_TCMDC: Inhibition of Plasmodium falciparum Dd2 in whole red blood cells, using parasite LDH activity as an index of growth. Test compounds present at 2uM.
Another test has as its system HepG2. Description: GSK_TCMDC: Percent inhibition of human HepG2 cell line. Test compounds present at 10uM.

The record followed here is ChEMBL document CHEMBL1157539, “Thousands of chemical starting points for antimalarial lead identification” (Nature, 2010).

One may read the Inhibition as the drop in the measured response relative to a control, in per cent. Take `CCCCc1ccc(-c2ccc(-c3c(C)[nH]c(C)c(Br)c3=O)cn2)cc1.Cl`: the Inhibition in the test with Plasmodium falciparum [1] was determined as 98%; in the test with Plasmodium falciparum [2] it was 96%; in the test on HepG2, 0%.
In the same order, the values of `NC1CCCN(Cc2cccc(-c3ccc(-c4nc5ccccc5[nH]4)s3)c2)C1.O=C(O)C(F)(F)F` (centres undefined) are 98%, 88% and 21%.
The like results for `COc1ccccc1CNC(=O)c1ccc(N2CCN(c3ccncc3)CC2)cn1.O=C(O)C(F)(F)F` were, in that order, 96%, 17% and 16%.
In the same order, the values of `COc1ccc(-c2nc3c(N)nc(N)nc3nc2-c2ccccc2Cl)cc1.COc1ccc(-c2nc3nc(N)nc(N)c3nc2-c2ccccc2Cl)cc1.Cl` are 93%, 0% and 45%.
As for `CCCN(CCC)CC(O)COc1ccccc1C(=O)Nc1ccccc1` (centres undefined), the figures for the Inhibition in the test with Plasmodium falciparum [1], with Plasmodium falciparum [2] and with HepG2 were 92%, 95% and 6%, respectively.
The like results for `CCN(CC)CCN(CCCc1ccc(-c2ccc(C(F)(F)F)cc2)cc1)C(=O)Cn1c(CCc2cccc(F)c2F)nc(=O)c2ccccc21.O=C(O)C(O)C(O)C(=O)O` were, in that order, 100%, 49% and 37%.
`c1ccc2c(c1)ncc1c3ccccc3[nH]c21`: the Inhibition in the test with Plasmodium falciparum [1] is listed as 95%; in the test on Plasmodium falciparum [2], 36%; with HepG2 it was 0%.
In the same order, the values of `CC(C)N1CCC(N(Cc2ccc(-c3ccc(C(F)(F)F)cc3)cc2)C(=O)Cn2c(SCc3cccc(F)c3F)nc(=O)c3ccccc32)CC1.O=C(O)C(O)C(O)C(=O)O` are 91%, 75% and 74%.
